According to ChEMBL document CHEMBL1961873, “Compounds: GSK PKIS; Assays: Nanosyn kinase panel” (2012):

Key:
[1] = target: T1, Serine/threonine-protein kinase D2 (Homo sapiens) (UniProt Q9BZL6); conditions: at 1 µM;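 further: mean value of PRKD2 inhibition, from the GSK PKIS screening panel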
T1 sequence (whole entry): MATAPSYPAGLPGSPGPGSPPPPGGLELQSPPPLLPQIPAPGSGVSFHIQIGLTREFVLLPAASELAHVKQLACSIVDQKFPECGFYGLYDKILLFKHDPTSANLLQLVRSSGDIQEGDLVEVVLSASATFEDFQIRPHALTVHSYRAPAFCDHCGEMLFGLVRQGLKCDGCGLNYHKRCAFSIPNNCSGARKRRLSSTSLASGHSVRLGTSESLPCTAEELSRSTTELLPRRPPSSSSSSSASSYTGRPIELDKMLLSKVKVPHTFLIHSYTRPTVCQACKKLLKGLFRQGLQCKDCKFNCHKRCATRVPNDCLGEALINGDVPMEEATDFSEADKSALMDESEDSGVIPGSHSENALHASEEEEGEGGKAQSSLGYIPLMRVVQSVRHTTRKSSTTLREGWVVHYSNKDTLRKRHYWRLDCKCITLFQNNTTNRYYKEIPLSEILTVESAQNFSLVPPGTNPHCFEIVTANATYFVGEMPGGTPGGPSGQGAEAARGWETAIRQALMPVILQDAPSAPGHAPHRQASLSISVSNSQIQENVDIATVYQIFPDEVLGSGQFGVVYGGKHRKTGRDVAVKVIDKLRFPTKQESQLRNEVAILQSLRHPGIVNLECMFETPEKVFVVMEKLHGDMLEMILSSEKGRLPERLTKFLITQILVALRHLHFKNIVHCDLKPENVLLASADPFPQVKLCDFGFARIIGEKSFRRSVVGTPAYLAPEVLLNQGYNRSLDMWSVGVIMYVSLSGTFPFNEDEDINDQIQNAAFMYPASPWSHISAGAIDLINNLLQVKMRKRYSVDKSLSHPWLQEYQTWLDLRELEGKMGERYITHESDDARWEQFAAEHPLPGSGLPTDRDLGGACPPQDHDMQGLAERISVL

[2] = target: T2, Serine/threonine-protein kinase D3 (Homo sapiens) (UniProt O94806); conditions: at 0.1 µM
T2 sequence (whole entry): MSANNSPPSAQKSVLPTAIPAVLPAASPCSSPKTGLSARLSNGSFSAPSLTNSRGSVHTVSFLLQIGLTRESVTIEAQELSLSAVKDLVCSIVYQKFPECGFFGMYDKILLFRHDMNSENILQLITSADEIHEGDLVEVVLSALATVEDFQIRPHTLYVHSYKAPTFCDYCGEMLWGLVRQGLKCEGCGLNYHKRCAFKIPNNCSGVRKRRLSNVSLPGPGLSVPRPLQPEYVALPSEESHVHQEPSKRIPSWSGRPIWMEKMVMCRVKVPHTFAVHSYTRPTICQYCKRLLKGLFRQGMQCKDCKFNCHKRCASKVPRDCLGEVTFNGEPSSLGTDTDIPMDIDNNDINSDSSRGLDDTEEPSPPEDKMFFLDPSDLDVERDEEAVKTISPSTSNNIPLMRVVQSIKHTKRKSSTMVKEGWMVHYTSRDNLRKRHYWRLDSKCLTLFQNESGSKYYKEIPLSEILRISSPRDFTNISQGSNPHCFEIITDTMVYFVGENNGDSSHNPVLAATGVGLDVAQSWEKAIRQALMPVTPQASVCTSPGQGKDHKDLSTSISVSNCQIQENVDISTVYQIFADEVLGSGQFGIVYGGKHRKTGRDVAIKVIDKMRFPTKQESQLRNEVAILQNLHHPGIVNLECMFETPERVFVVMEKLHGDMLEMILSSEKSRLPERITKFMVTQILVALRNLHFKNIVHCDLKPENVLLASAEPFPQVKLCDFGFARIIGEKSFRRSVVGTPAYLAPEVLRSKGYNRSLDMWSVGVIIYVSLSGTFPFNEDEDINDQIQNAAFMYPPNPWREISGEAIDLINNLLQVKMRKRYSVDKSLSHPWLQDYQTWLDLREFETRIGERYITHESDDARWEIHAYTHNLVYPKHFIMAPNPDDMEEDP

[3] = target: T2, Serine/threonine-protein kinase D3 (Homo sapiens); conditions: at 1 µM
[4] = target: T3, cGMP-dependent protein kinase 1 (Homo sapiens) (UniProt Q13976); conditions: at 0.1 µM
T3 sequence (whole entry): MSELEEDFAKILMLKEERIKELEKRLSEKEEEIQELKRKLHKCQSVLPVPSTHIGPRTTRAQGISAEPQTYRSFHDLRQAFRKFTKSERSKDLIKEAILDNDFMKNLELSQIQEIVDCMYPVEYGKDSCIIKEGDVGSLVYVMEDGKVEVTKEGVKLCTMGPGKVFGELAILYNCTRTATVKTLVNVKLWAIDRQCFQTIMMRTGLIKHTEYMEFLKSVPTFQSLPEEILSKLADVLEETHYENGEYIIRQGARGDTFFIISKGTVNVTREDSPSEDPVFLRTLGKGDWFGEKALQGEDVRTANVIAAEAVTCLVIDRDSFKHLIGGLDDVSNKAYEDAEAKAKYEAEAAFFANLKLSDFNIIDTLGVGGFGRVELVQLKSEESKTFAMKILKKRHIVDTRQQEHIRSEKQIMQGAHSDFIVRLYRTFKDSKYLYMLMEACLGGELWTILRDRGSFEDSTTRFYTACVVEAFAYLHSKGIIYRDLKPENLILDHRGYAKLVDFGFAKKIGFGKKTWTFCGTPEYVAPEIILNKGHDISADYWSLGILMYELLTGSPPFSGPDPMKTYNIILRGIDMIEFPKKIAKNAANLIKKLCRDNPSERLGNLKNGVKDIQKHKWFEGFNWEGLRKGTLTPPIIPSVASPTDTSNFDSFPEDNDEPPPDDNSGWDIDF

[5] = target: T3, cGMP-dependent protein kinase 1 (Homo sapiens); conditions: at 1 µM
[6] = target: T4, cGMP-dependent protein kinase 2 (Homo sapiens) (UniProt Q13237); conditions: at 0.1 µM
T4 sequence (whole entry): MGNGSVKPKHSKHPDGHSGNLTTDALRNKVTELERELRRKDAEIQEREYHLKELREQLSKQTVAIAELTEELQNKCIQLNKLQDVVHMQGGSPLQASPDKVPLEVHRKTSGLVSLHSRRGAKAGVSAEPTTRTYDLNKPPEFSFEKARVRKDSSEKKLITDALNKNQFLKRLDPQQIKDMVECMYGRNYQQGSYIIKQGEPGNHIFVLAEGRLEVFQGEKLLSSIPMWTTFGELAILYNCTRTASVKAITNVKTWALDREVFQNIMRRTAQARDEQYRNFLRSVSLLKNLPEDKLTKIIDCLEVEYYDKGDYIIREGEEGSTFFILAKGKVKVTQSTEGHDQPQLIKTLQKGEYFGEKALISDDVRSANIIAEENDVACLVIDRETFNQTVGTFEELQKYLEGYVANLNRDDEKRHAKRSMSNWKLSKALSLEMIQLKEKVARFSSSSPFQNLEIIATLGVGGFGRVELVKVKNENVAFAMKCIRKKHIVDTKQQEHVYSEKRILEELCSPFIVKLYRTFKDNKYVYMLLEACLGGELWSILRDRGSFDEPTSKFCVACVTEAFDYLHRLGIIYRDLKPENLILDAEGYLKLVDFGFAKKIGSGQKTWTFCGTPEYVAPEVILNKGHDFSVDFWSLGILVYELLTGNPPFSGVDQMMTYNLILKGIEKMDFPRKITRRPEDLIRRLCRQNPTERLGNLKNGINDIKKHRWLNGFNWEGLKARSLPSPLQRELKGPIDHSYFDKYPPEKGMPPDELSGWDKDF

[7] = target: T4, cGMP-dependent protein kinase 2 (Homo sapiens); conditions: at 1 µM
[8] = target: T5, cAMP-dependent protein kinase catalytic subunit PRKX (Homo sapiens) (UniProt P51817); conditions: at 0.1 µM
T5 sequence (whole entry): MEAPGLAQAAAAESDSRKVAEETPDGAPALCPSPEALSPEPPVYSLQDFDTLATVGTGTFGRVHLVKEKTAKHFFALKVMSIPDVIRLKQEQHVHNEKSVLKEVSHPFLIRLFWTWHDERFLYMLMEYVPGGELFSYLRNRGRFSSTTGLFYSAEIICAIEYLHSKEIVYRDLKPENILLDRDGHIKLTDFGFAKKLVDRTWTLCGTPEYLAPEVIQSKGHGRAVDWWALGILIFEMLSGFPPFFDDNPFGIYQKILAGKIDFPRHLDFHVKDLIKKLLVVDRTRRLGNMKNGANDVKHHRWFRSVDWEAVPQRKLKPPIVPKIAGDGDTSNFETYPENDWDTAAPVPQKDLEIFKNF

[9] = target: T5, cAMP-dependent protein kinase catalytic subunit PRKX (Homo sapiens); conditions: at 1 µM
[10] = target: Rho-associated protein kinase 1 (Homo sapiens) (UniProt Q13464); conditions: at 0.1 µM
[11] = target: Rho-associated protein kinase 1 (Homo sapiens) (UniProt Q13464); conditions: at 1 µM
[12] = target: Rho-associated protein kinase 2 (Homo sapiens) (UniProt O75116); conditions: at 0.1 µM
[13] = target: Rho-associated protein kinase 2 (Homo sapiens) (UniProt O75116); conditions: at 1 µM
[14] = target: Ribosomal protein S6 kinase alpha-1 (Homo sapiens) (UniProt Q15418); conditions: at 0.1 µM
[15] = target: Ribosomal protein S6 kinase alpha-1 (Homo sapiens) (UniProt Q15418); conditions: at 1 µM
[16] = target: Ribosomal protein S6 kinase alpha-3 (Homo sapiens) (UniProt P51812); conditions: at 0.1 µM
[17] = target: Ribosomal protein S6 kinase alpha-3 (Homo sapiens) (UniProt P51812); conditions: at 1 µM
[18] = target: Ribosomal protein S6 kinase alpha-2 (Homo sapiens) (UniProt Q15349); conditions: at 0.1 µM
[19] = target: Ribosomal protein S6 kinase alpha-2 (Homo sapiens) (UniProt Q15349); conditions: at 1 µM
[20] = target: Ribosomal protein S6 kinase alpha-6 (Homo sapiens) (UniProt Q9UK32); conditions: at 0.1 µM;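 further: reported value is the mean inhibition of RSK4, from the GSK PKIS kinase inhibitor screen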

Ribosomal protein S6 kinase alpha-3 (Homo sapiens), sequence (P51812 whole entry): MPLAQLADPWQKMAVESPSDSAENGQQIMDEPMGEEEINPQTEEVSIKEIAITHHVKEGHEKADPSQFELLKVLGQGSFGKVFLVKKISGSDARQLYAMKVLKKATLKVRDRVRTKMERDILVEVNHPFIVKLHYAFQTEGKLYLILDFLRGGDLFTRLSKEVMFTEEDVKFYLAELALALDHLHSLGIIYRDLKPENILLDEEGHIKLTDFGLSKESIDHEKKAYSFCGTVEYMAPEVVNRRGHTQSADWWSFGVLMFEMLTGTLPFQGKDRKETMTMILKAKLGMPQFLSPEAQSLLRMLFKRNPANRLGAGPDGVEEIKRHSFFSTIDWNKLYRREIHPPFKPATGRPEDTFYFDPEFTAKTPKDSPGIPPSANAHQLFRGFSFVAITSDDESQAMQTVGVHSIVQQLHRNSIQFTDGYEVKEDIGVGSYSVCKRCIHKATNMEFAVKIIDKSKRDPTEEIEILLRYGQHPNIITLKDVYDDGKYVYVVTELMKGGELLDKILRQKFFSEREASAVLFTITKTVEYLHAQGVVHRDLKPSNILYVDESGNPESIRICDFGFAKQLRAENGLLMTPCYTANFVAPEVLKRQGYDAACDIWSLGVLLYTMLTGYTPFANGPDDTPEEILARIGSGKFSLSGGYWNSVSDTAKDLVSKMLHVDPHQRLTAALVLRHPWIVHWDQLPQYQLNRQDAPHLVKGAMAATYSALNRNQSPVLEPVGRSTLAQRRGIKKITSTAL
Rho-associated protein kinase 1 (Homo sapiens), sequence (Q13464 2-1354 limits assumed): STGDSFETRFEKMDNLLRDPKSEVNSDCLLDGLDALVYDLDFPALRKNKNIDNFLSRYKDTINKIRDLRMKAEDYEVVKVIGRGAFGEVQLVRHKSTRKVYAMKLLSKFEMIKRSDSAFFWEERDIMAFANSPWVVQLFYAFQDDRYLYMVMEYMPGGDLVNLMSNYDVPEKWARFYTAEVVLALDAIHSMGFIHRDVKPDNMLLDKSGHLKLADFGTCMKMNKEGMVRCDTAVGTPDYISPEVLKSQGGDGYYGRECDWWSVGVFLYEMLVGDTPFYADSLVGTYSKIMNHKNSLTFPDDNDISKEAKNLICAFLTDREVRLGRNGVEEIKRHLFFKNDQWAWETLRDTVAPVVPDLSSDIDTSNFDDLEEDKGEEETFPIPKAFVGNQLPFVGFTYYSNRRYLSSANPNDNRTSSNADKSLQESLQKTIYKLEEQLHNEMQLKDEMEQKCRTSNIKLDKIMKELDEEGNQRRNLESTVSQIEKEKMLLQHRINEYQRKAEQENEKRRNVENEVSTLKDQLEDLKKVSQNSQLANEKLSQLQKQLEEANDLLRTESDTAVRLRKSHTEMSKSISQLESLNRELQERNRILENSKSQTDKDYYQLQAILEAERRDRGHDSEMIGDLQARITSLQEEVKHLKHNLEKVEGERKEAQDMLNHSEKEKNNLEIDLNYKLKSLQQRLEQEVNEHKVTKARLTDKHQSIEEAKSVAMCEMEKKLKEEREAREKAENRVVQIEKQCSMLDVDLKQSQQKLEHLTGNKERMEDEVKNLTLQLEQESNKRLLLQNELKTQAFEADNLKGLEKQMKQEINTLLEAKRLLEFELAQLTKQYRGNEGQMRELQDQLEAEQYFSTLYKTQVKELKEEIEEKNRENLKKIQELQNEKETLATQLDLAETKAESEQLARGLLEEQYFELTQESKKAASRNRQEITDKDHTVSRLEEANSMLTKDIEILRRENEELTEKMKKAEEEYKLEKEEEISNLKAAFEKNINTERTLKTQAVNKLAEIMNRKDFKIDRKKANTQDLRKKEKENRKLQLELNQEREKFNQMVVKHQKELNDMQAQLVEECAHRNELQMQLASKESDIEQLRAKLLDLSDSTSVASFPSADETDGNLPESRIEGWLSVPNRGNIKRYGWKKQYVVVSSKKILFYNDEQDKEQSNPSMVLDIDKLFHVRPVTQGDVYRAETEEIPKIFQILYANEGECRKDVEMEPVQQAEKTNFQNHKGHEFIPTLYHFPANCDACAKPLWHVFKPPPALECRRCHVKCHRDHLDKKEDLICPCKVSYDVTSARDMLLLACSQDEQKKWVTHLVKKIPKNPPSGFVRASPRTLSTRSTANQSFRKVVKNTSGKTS
Ribosomal protein S6 kinase alpha-1 (Homo sapiens), sequence (Q15418 whole entry): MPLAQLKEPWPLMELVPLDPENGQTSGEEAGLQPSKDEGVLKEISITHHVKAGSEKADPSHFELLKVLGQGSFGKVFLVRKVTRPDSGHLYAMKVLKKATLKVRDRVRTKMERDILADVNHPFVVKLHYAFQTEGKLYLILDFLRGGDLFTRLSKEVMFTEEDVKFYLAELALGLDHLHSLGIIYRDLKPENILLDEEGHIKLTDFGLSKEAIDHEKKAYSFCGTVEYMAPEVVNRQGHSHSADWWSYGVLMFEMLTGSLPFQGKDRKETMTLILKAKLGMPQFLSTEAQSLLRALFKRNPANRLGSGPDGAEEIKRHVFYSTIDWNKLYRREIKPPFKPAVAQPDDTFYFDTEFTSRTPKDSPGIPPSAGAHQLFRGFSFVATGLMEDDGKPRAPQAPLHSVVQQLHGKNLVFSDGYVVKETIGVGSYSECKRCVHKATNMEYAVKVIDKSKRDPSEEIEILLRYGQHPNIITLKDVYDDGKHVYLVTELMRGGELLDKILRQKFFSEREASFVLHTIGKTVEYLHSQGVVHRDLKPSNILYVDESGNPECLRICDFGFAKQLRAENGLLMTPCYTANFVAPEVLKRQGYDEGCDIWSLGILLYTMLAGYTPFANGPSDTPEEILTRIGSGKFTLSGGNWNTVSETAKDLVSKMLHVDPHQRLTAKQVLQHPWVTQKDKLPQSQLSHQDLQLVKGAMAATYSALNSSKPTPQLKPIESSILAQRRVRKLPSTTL
Rho-associated protein kinase 2 (Homo sapiens), sequence (O75116 whole entry, looked up): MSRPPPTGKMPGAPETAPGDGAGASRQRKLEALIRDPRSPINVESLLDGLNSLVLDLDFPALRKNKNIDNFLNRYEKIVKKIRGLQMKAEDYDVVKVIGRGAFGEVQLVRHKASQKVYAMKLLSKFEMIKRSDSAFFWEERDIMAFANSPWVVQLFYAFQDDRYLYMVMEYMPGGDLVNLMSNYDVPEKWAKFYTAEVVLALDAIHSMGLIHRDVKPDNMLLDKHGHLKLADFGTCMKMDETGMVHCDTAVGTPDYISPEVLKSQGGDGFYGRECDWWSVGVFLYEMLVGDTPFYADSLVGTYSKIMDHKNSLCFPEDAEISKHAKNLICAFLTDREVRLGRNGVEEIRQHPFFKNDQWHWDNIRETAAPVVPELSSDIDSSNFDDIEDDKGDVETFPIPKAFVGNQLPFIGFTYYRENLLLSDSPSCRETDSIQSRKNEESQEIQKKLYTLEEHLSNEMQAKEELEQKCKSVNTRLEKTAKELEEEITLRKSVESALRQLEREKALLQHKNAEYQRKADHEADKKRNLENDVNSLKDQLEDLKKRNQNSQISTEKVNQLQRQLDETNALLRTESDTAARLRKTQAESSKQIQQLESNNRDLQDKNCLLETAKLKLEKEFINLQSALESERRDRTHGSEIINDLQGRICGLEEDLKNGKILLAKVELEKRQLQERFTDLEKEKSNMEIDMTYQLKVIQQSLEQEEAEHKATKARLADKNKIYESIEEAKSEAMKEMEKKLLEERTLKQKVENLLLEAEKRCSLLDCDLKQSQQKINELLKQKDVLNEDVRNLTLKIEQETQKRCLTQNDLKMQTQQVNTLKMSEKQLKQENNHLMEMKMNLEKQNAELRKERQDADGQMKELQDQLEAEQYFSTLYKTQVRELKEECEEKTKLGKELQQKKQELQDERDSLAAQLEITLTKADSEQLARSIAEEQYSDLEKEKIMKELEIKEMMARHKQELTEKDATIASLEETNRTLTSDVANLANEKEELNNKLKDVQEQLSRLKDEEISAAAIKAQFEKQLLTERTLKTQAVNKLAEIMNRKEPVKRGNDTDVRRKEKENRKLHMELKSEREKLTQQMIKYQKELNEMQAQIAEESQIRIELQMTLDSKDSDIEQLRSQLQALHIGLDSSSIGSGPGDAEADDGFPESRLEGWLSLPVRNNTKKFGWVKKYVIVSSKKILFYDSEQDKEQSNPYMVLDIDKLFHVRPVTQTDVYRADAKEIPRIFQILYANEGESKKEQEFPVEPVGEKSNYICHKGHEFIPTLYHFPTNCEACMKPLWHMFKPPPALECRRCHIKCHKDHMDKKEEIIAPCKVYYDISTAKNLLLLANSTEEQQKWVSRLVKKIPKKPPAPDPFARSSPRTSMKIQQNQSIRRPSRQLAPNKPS
Ribosomal protein S6 kinase alpha-2 (Homo sapiens), sequence (Q15349 whole entry): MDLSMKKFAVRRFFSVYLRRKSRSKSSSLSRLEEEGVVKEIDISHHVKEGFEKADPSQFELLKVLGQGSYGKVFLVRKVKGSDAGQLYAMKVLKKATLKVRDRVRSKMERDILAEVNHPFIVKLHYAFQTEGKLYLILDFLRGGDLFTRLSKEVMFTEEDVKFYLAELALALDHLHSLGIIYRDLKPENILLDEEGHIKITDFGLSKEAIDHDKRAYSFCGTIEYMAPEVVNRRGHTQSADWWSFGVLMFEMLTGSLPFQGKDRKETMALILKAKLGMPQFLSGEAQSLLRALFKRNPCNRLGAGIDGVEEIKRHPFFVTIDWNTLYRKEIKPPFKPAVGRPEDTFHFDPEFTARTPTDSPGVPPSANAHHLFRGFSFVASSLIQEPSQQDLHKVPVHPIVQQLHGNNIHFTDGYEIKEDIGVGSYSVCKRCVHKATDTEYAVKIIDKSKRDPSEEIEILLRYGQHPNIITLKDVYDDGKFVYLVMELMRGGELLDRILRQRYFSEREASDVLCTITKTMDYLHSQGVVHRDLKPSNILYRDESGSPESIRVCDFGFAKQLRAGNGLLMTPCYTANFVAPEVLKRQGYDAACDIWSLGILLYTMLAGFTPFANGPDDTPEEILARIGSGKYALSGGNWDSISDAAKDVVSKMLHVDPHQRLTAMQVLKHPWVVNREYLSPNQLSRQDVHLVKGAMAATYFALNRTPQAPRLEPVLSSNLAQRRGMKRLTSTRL

| SMILES | inhibition [1] [%] | inhibition [2] [%] | inhibition [3] [%] | inhibition [4] [%] | inhibition [5] [%] | inhibition [6] [%] | inhibition [7] [%] | inhibition [8] [%] | inhibition [9] [%] | inhibition [10] [%] | inhibition [11] [%] | inhibition [12] [%] | inhibition [13] [%] | inhibition [14] [%] | inhibition [15] [%] | inhibition [16] [%] | inhibition [17] [%] | inhibition [18] [%] | inhibition [19] [%] | inhibition [20] [%] |
| --- | --- | --- | --- | --- | --- | --- | --- | --- | --- | --- | --- | --- | --- | --- | --- | --- | --- | --- | --- | --- |
| NC(=O)c1cc(-c2ccncc2)cc(-c2ccccc2)c1N | 5.63 | 5.86 | 6.16 | 3.61 | 8.21 | 2.71 | 5.42 | 1.92 | 2.61 | 1.71 | 6.72 | 3.44 | 9.1 | 1.01 | -1.21 | 1.46 | 1.47 | 3.07 | 2.57 | 2.79 |
| CCc1cccc(CC)c1/C=C/c1cncc(C(=O)NC)c1 | 7.18 | 3.3 | 7.02 | 2.74 | 2.71 | 1.38 | 1.83 | 3.9 | -1.34 | 0.87 | 1.22 | 1.66 | -0.13 | 1.4 | 0.95 | 0.3 | -0.37 | 1.51 | 0.74 | 0.65 |
| O=C1Nc2ccc(I)cc2C1=Cc1cc(Br)c(O)c(Br)c1 | 1.24 | 3.73 | 3.16 | 3.82 | 5.76 | 2.47 | 6.45 | 0.49 | 2.04 | 2.76 | 2.32 | 2.42 | 4.03 | 0.5 | 2.27 | 1.27 | 1.7 | 2.5 | 3.82 | 1.37 |
| Cc1nnc(-c2ccc(C)c(-c3ccc(C(=O)NCc4ccc(Cl)cc4)cc3)c2)o1 | -0.8 | 2.09 | -0.1 | 2.07 | 5.32 | 3.25 | 3.86 | 2.66 | 5.13 | 1.51 | 2.48 | 3.86 | 5.72 | 2.78 | 2.72 | 2 | 2.89 | 3.07 | 3.77 | 1.59 |
| COc1cc(N2CCN(C(C)C)CC2)ccc1Nc1nc(Nc2ccc(F)cc2C(=O)NC[C@@H](O)CO)c2cc[nH]c2n1 | 17.5 | 3.93 | 20.7 | 7.74 | 35.1 | 2.82 | 8.2 | 2.99 | 6.02 | 1.24 | 2.04 | 4.24 | 8.05 | 3.27 | 12.1 | 2.71 | 7.3 | 3.45 | 5.13 | 2.51 |
| N#Cc1ccc(Oc2nccc(-c3c(-c4ccc(F)cc4)ncn3C3CCNCC3)n2)cc1 | 5.05 | 5.58 | 5.89 | 2.79 | 2.48 | 2.19 | 2.92 | 1.03 | 2.01 | 2.51 | 4.31 | 2.81 | 4.38 | 0.36 | 1.46 | 1.39 | 1.85 | 2.38 | 3.07 | 0.67 |
| C#Cc1cccc(Nc2ncnc3ccc(OCCCCNCCS(C)(=O)=O)cc23)c1 | 26.7 | 3.35 | 15 | 1.04 | 7.37 | 2.75 | 8.83 | 2.48 | 4.38 | 1.86 | 2.52 | 3.83 | 6.92 | 3.85 | 5.51 | 2.14 | 3.87 | 3.31 | 4.55 | 1.75 |
| CCC(=O)Nc1ccc(C)c(-c2ccc(C(=O)NCC3CC3)cc2)c1 | 0.39 | 2.64 | 2.11 | 2.33 | 2.99 | 1.03 | 3.23 | 0.64 | 1.66 | 2.95 | 4.2 | 2.63 | 3.64 | 0.56 | 0.53 | 0.82 | 0.79 | 1.75 | 2.09 | 0.01 |
| CCN(CC)Cc1ccc(Nc2nccc(-c3cnn4ncccc34)n2)cc1 | 64.4 | 30.2 | 62.6 | 3.48 | 14.9 | 3.29 | 13.7 | 2.55 | 4.27 | 2.36 | 9.36 | 2.02 | 13.7 | 0.21 | 2.52 | -0.63 | 2.49 | 2.26 | 3.81 | 0.43 |
